outcome, inhibition and potentiation data for 16 molecules are collected here from PubChem BioAssay.

As a reminder, the inhibition is the percentage by which the read-out fell short of the control.

The subject of test [1] is TRPC4 beta (transient receptor potential cation channel C4), mouse. Briefly: activators of mouse TRPC4 channel, confirmation, cell-based, Fluo4 calcium, HEK293 TRPC4beta/mu-opioid, duplicates, 10 µM (AID 2426;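 active means fluorescence ratio normalized to control raised more than 50% in primary screen plus both repeat runs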). The following applies: Fluo4 calcium fluorescence, at 10 µM; active compounds read high.
Test [2] concerns transient receptor potential cation channel C4 beta (TRPC4), mouse. Put plainly: activators of mouse TRPC4 channel, confirmation, cell-based, second round, Fluo4, HEK293 TRPC4beta/mu-opioid, 1 µM (AID 2461;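 active means primary screen active and over 50% activation in each of two duplicate runs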). The following applies: Fluo4 calcium fluorescence, at 1 µM; active compounds read high.
The subject of test [3] is TRPC4 (transient receptor potential cation channel C4 beta), mouse. Briefly: positive allosteric modulators of mouse TRPC4, confirmation, cell-based, second round, Fluo-4, HEK293 TRPC4beta/mu-opioid, 1 µM (AID 2554;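 active means primary screen hit whose fluorescence ratio, in both repeats, exceeds the weak agonist control mean by 3 SD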). The note with it: DAMGO EC20, Fluo-4 calcium flux, at 1 µM; active compounds read high. In general terms: Calcium flux is commonly read through the fluorescence of an indicator in the cells.

Test [4] relates to TRPC4 beta (transient receptor potential cation channel C4), mouse. Put plainly: positive allosteric modulators of mouse TRPC4, confirmation, cell-based, Fluo-4, HEK293 TRPC4beta/mu-opioid (AID 2555;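 active means primary screen hit whose calcium fluorescence ratio, in both repeats, exceeds the weak agonist control mean by 3 SD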). The note with it: DAMGO EC20, Fluo-4 calcium flux, at 10 µM; active compounds read high.
Test [5] has as its target Short transient receptor potential channel 4 (Mus musculus) (UniProt Q9QUQ5). Put plainly: inhibitors of mouse TRPC4 channel, confirmation, cell-based, Fluo4, HEK293 TRPC4beta/mu-opioid (AID 2636;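 active means calcium signal cut by more than 3 SD below the full-agonist control yet still positive, in both repeats and the earlier primary screen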). The note with it: DAMGO, Fluo4 calcium flux, at 10 µM; active compounds read high.
Test [6] has the same target. Put plainly: inhibitors of mouse TRPC4 channel, confirmation, cell-based, second round, Fluo4, HEK293 TRPC4beta/mu-opioid, 1 µM (AID 2637;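 active means calcium signal ratio cut to more than 3 SD under the fully stimulated control mean yet still positive, in both repeats and the primary screen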). The following applies: Fluo4 calcium flux, DAMGO, at 1 µM; active compounds read high.
For test [7] the target is unchanged. Briefly: mouse TRPC4 channel activators, dose response, cell-based, HEK293 TRPC4/mu-opioid, Fluo-4 calcium (AID 434937;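 active means primary screen activator hit with a dose response curve and TRPC4 channel activation at any tested dose; inactive means no activation, no dose response, or not a primary hit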).
Test [8] has the same target. Briefly: TRPC4 positive allosteric modulators, dose response, cell-based, HEK293 TRPC4/mu-opioid, Fluo-4 calcium, EC20 DAMGO (AID 434941;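 active means earlier screen potentiator hit that boosts the TRPC4 ion channel at some dose, with a dose response; inactive means no potentiation, no dose response, or not a prior hit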;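 further: calcium entry triggered by an EC20 dose of DAMGO at the co-expressed mu-opioid receptor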).
For test [9] the target is unchanged. Put plainly: mouse TRPC4 channel inhibitors, dose response, cell-based, HEK293 TRPC4/mu-opioid, Fluo-4 calcium (AID 434942;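 active means primary screen inhibitor hit that blocks the TRPC4 channel at some tested dose, yielding a dose curve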).
Test [10] deals with Short transient receptor potential channel 6 (Mus musculus) (UniProt Q61143). Briefly: inhibition of mouse TRPC6 channel, confirmation, selectivity assay for TRPC4 inhibitor project, cell-based, HEK293, membrane potential dye, duplicate (AID 434948;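 active means active in primary screen and both duplicates, each dropping signal beyond three positive-control SD with fluorescence still positive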). The note with it: HEK293 TRPC6, membrane potential dye fluorescence, at 10 µM, stimulated with maximal-effect acetylcholine; active compounds read high.

The target is the same in test [11]. Briefly: activation of mouse TRPC6 channel, confirmation, selectivity assay for TRPC4 activator project, cell-based, HEK293, membrane potential dye, duplicate (AID 434950;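 active means membrane potential signal rise above negative control mean plus 3 SD in both duplicates, also active in the earlier TRPC4 screen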). The note with it: HEK293 TRPC6, membrane potential fluorescence, at 10 µM; active compounds read high.
For test [12] the target is unchanged. Briefly: TRPC6 potentiation by TRPC4 potentiator hits, confirmation, selectivity assay for TRPC4 potentiator project, HEK293 cells, membrane potential dye, duplicate (AID 434952;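 active means compound raising the membrane signal above positive-control mean plus 3 SD in both repeats, and a primary screen hit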). The note with it: HEK293 TRPC6, membrane potential dye fluorescence, at 10 µM, maximal acetylcholine added after compound; active compounds read high.
Test [13] concerns the target Short transient receptor potential channel 4 (Mus musculus) (UniProt Q9QUQ5). Put plainly: calcium flux activators in TRPC4/5HT1a cells, counter-screen for TRPC4 activator project, cell-based, second counter screen, HEK293 TRPC4/5HT1a, Fluo-4 (AID 434977;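 active means calcium signal rise above buffer-control mean plus 5 SD in both duplicates, and also a hit in the primary screen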). The note with it: Fluo-4 calcium flux, at 10 µM; active compounds read high.
The nature of test [14]: calcium flux inhibitors in TRPC4/5HT1a cells, confirmation, counter-screen for TRPC4 inhibitor project, cell-based, second counter screen, HEK293 TRPC4/5HT1a, Fluo-4 (AID 434978;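 active means primary screen active whose calcium signal fell more than 3 SD beyond the full-serotonin control mean in both duplicate plates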;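 further: serotonin given first at submaximal then at maximal dose after compound preincubation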). The following applies: Fluo-4 calcium flux, at 10 µM, serotonin added to trigger calcium flux; active compounds read high.
The subject of test [15] is TRPC4 (mouse), co-expressed with 5HT1a in HEK293. Briefly: calcium flux potentiators in TRPC4/5HT1a cells, confirmation, counter-screen for TRPC4 potentiator project, cell-based, second counter screen, HEK293 TRPC4/5HT1a, Fluo-4 (AID 434979). The following applies: Fluo-4 calcium flux, at 10 µM, serotonin added at its EC20 dose; active compounds read high.
A short description of test [16]: calcium flux activation in mu-opioid HEK293 cells, confirmation, counter-screen for TRPC4 activator project, cell-based, HEK293 mu-opioid receptor line (AID 449723;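 active means hit in primary screen, with calcium signal over 5 SD above buffer well mean in both duplicates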;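 further: counter screen cells carry the mu-opioid receptor alone and lack TRPC4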). The following applies: Fluo-4 calcium fluorescence, at 10 µM; active compounds read high.
A short description of test [17]: calcium flux enhancement in mu-opioid HEK293 cells, confirmation, counter-screen for TRPC4 allosteric potentiator project, cell-based, HEK293 mu-opioid receptor line (AID 449724;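 active means calcium signal rise more than 3 SD above the low-dose agonist control mean, in both duplicate plates and the primary screen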;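 further: HEK293 cells carrying mu-opioid receptor only with no TRPC4 channel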). The note with it: Fluo-4 calcium flux, at 10 µM, compound added before EC20 DAMGO stimulus; active compounds read high.

For some assays here: Entries with a potency or affinity are not part of this list. Activity calls are given as the source filed them.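 How the source made its calls, unless noted: active means signal rise over 3 SD above mean of control wells given weak agonist, in both repeats and first screen; inactive means the rest.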

Chain of Short transient receptor potential channel 6 (Mus musculus) (Q61143 whole entry, looked up): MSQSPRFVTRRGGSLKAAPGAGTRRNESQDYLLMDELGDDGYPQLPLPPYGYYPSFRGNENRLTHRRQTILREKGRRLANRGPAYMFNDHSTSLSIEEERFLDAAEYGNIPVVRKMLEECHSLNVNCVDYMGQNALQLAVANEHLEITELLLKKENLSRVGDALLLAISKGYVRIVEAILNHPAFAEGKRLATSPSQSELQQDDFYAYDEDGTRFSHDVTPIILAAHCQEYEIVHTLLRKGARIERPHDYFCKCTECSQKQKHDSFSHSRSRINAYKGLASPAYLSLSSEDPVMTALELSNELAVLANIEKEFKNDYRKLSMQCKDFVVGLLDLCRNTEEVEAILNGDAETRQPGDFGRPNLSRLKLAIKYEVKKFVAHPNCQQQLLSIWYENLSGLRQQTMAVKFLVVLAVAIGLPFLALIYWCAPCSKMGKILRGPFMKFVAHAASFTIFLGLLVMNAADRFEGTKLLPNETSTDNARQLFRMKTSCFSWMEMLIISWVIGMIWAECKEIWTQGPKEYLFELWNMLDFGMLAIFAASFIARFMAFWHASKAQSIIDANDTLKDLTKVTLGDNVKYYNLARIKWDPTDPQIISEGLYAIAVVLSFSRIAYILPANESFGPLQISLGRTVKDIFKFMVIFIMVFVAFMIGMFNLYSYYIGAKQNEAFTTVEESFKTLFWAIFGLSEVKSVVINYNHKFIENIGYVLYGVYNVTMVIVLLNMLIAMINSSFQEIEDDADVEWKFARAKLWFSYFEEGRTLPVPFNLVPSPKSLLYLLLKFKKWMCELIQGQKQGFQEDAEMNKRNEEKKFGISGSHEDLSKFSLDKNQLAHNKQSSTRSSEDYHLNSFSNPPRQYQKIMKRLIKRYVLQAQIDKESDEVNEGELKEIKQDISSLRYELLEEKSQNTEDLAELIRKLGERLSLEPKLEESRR
Chain of Short transient receptor potential channel 4 (Mus musculus) (Q9QUQ5 whole entry, looked up): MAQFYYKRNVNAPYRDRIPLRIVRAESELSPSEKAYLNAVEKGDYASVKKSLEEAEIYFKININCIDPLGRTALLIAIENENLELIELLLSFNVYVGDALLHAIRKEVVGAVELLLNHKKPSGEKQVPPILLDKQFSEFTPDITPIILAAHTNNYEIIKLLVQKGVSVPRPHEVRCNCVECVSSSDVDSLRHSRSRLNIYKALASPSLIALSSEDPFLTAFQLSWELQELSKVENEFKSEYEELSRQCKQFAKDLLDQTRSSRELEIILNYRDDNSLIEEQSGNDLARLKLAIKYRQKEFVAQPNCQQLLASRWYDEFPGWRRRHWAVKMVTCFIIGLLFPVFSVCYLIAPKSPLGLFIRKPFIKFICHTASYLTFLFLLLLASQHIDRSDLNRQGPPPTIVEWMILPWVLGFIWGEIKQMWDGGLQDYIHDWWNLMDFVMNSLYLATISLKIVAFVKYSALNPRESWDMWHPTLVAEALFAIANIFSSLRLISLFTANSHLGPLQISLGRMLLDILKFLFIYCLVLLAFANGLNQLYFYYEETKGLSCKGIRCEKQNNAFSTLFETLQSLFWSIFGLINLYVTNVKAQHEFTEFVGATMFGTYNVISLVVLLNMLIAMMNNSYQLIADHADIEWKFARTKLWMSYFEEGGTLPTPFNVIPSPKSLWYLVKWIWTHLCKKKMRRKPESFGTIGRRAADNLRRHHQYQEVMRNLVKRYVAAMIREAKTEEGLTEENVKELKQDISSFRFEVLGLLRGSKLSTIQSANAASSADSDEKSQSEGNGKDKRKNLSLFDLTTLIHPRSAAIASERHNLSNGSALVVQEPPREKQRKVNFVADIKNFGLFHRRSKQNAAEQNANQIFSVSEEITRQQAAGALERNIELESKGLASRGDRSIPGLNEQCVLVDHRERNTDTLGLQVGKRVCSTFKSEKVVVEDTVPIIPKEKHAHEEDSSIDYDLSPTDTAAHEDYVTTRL

On to `c1ccc(Cn2nnc3cnccc32)cc1`, for which the outcome in [1], in test [2], in test [3], in [4], in test [6] and in test [7] was inactive. For the same molecule, the outcome in test [8], in [9], in test [10], in test [11], in test [12] and in [13] was inactive. In addition, the outcome in test [14], in test [15], in test [16] and in test [17] was inactive. Also, the inhibition in [5] was 65% (active).

On to `Cc1cccc(OCCn2c(=O)sc3ccccc32)c1`, for which the result in test [1], in [2], in [3], in test [4], in [5] and in test [6] was inactive. Further, the outcome in [7], in test [8], in test [9], in [10], in test [11] and in test [12] was inactive. Moreover, the outcome in test [13], in test [14], in test [15], in test [16] and in test [17] was inactive.

For `CCCn1c(N)c(C(=O)CSc2n[nH]c(-c3ccc(C)cc3)n2)c(=O)[nH]c1=O`, the result in [1], in test [2], in test [3], in test [4], in test [5] and in [6] was inactive. The result in test [7], in [8], in [9], in test [10], in test [11] and in test [12] was inactive. Besides, the result in test [13], in test [14], in [15], in test [16] and in test [17] was inactive.

On to `O=C(Nc1ccc(Cl)c(Cl)c1)N(CCCN1CCOCC1)Cc1cccs1`, for which the result in test [1], in test [2], in test [3], in test [4], in [5] and in test [6] was inactive. The result in [7], in [8], in [9], in test [10], in test [11] and in test [12] was inactive. Also, the outcome in test [13], in [14], in test [15], in test [16] and in test [17] was inactive.

Take `O=S(=O)(Nc1ccc(S(=O)(=O)Nc2cccc3ccccc23)cc1)c1ccccc1`: the result in test [1], in test [2], in test [3], in test [4], in [5] and in test [6] was inactive. Moreover, the result in test [7], in test [8], in test [9], in test [10], in test [11] and in [12] was inactive. The outcome in test [13], in [14], in test [15], in test [16] and in [17] was inactive.

For `CC1CCN(CCc2nc3cc(NS(=O)(=O)c4ccc(F)cc4)ccc3n2C)CC1`, the outcome in test [1], in test [2], in [3], in test [4], in test [5] and in test [6] was inactive. Moreover, the result in [7], in test [8], in [9], in [10], in test [11] and in [12] was inactive. The result in [13], in [14], in [16] and in [17] was inactive. In addition, the potentiation in test [15] is 7.72% (active).

For the molecule `Cc1c(C(=O)NCCc2ccccc2)oc2ccccc12`, the outcome in test [1], in [2], in test [3], in test [5], in test [6] and in test [7] was inactive. Moreover, the outcome in test [8], in test [9], in test [10], in test [11], in [12] and in test [13] was inactive. The outcome in [14], in [16] and in test [17] was inactive. Besides, the potentiation in test [4] is 61% (active); in [15] it was 45.7% (active).

In the case of `CC1(C)CN=c2s/c(=C\c3ccc(Cl)cc3)c(=O)n2C1`, the result in [1], in test [2], in [3], in test [4], in test [5] and in [6] was inactive. Further, the result in test [7], in [8], in test [9], in [10], in test [11] and in test [12] was inactive. Also, the result in test [13], in test [14], in test [16] and in [17] was inactive. The potentiation in [15] is 25.3% (active).

`COc1cc(=O)n2c(-c3ccccc3)csc2n1`: the outcome in test [1], in [2], in [3], in [4], in test [6] and in test [7] was inactive. The result in test [8], in test [9], in test [10], in test [11], in test [12] and in [13] was inactive. Besides, the outcome in [14], in test [15], in test [16] and in test [17] was inactive. The inhibition in test [5] is 39% (active).

On to `CN(CCNC(=O)c1ccc(/C=N/O)nc1)Cc1ccccc1`, for which the result in [1], in [2], in [5], in [6], in [7] and in test [8] was inactive. Besides, the result in [9], in [10], in test [11], in [12], in test [13] and in test [14] was inactive. The outcome in test [16] and in [17] was inactive. Besides, the potentiation in test [3] is 18% (active); in test [4], 8% (active); in test [15], 19.6% (active).

For `O/N=C/c1cn(-c2ccccc2)nc1-c1ccc2c(c1)OCCO2`, the outcome in test [1], in [2], in [3], in [5], in test [6] and in test [7] was inactive. Besides, the result in test [8], in test [9], in [10], in test [11], in test [12] and in [13] was inactive. In addition, the outcome in test [14], in test [16] and in test [17] was inactive. Besides, the potentiation in test [4] was 16% (active); in test [15], 29.3% (active).

In the case of `CCCSc1nc(C)cc(C)c1S(=O)(=O)c1ccccc1C`, the result in [1], in [2], in test [3], in test [4], in [5] and in test [6] was inactive. Besides, the outcome in [7], in [8], in [9], in test [10], in test [11] and in [12] was inactive. For the same molecule, the outcome in test [13], in test [14], in test [15], in test [16] and in [17] was inactive.

With `O=C(c1ccccc1F)N1CCN(c2ccc([N+](=O)[O-])c3cccnc23)CC1`, the outcome in [1], in test [2], in test [3], in [5], in test [6] and in test [7] was inactive. The result in [8], in test [9], in test [10], in test [11], in [12] and in test [13] was inactive. In addition, the result in [14], in [16] and in [17] was inactive. Also, the potentiation in [4] was 18% (active); in test [15], 16.5% (active).

In the case of `COc1cc2cc(C)c(SCC(=O)N3CCN(C(=O)c4ccco4)CC3)nc2cc1OC`, the result in test [1], in test [2], in test [3], in test [4], in test [5] and in [6] was inactive. Moreover, the outcome in test [7], in [8], in test [9], in [10], in test [11] and in test [12] was inactive. The outcome in test [13], in test [14], in [15], in test [16] and in test [17] was inactive.

As for `C1CCN(c2nc(N3CCCCC3)nc(N3CCNCC3)n2)CC1`, the outcome in test [1], in test [2], in test [3], in test [4], in test [5] and in test [6] was inactive. Further, the result in test [7], in test [8], in test [9], in test [10], in test [11] and in test [12] was inactive. Besides, the outcome in test [13], in test [14], in test [16] and in [17] was inactive. Besides, the potentiation in test [15] was 8.18% (active).

For `CC(=O)N1N=C(c2ccc(Br)cc2)OC1(C)CC(=O)Nc1ccccc1` (configuration not stated), the outcome in [1], in test [2], in [3], in test [4], in [5] and in test [6] was inactive. The result in test [7], in [8], in test [9], in test [10], in test [11] and in [12] was inactive. For the same molecule, the outcome in test [13], in [14], in [16] and in test [17] was inactive. The potentiation in test [15] was 13.4% (active).
